Test results as given in ChEMBL document CHEMBL1961873, “Compounds: GSK PKIS; Assays: Nanosyn kinase panel” (2012).

Legend:
[1] = target: Sphingosine kinase 1 (Homo sapiens) (UniProt Q9NYA1); settings: at 1 µM;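 also: mean SPHK1 inhibition value reported from the GSK PKIS kinase panel screen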
[2] = target: T1, Sphingosine kinase 2 (Homo sapiens) (UniProt Q9NRA0); settings: at 0.1 µM
T1 sequence (whole entry): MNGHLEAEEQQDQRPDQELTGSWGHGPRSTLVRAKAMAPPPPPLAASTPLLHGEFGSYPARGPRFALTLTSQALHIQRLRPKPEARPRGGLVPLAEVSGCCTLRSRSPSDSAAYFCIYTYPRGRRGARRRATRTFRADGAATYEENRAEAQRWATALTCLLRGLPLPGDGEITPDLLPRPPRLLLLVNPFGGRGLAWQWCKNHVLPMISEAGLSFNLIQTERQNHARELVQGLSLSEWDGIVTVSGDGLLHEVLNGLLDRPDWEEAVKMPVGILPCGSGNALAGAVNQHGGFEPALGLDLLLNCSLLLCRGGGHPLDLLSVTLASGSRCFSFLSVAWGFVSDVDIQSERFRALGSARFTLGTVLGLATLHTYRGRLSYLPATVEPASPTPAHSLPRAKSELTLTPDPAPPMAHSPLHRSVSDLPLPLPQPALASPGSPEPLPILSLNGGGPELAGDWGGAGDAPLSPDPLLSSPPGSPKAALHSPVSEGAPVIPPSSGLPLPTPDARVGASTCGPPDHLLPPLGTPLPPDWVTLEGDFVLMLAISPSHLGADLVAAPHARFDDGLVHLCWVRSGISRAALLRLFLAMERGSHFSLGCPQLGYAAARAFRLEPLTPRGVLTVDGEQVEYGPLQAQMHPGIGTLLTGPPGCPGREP

[3] = target: T1, Sphingosine kinase 2 (Homo sapiens); settings: at 1 µM
[4] = target: Casein kinase II subunit alpha (Homo sapiens) (UniProt P68400); settings: at 0.1 µM
Chain of Casein kinase II subunit alpha (Homo sapiens) (P68400 whole entry, looked up): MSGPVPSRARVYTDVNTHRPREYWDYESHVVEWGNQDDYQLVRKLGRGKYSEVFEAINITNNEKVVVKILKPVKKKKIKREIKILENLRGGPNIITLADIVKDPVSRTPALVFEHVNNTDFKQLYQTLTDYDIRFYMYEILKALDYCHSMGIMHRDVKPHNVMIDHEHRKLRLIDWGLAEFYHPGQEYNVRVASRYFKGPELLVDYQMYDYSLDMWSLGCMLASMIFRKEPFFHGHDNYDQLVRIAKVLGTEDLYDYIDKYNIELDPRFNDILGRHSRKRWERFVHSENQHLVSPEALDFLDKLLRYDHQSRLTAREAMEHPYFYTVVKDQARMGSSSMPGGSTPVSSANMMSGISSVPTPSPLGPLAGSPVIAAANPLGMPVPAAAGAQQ

[5] = target: Casein kinase II subunit alpha (Homo sapiens) (UniProt P68400); settings: at 1 µM
[6] = target: T2, Inhibitor of nuclear factor kappa-B kinase subunit alpha (Homo sapiens) (UniProt O15111); settings: at 0.1 µM
T2 sequence (whole entry): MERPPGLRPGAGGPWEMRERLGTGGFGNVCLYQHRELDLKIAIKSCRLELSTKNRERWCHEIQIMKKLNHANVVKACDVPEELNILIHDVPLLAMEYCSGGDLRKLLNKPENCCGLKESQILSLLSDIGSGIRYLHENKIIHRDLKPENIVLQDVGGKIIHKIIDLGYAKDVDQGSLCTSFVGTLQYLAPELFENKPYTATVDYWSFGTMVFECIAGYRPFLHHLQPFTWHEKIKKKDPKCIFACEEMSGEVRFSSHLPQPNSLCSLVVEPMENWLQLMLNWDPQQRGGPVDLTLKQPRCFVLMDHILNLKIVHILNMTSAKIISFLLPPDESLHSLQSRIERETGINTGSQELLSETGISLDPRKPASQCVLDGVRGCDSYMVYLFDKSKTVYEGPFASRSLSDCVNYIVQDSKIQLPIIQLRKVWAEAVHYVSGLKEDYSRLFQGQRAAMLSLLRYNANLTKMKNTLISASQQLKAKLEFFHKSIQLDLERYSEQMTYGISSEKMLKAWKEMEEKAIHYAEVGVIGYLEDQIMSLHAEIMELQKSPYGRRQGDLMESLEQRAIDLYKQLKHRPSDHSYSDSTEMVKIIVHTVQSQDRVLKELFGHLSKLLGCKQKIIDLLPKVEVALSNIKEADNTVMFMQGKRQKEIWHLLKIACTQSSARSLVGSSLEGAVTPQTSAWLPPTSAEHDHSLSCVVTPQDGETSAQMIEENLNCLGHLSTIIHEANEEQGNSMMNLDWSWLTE

[7] = target: T2, Inhibitor of nuclear factor kappa-B kinase subunit alpha (Homo sapiens); settings: at 1 µM
[8] = target: T3, Inhibitor of nuclear factor kappa-B kinase subunit beta (Homo sapiens) (UniProt O14920); settings: at 0.1 µM
T3 sequence (whole entry): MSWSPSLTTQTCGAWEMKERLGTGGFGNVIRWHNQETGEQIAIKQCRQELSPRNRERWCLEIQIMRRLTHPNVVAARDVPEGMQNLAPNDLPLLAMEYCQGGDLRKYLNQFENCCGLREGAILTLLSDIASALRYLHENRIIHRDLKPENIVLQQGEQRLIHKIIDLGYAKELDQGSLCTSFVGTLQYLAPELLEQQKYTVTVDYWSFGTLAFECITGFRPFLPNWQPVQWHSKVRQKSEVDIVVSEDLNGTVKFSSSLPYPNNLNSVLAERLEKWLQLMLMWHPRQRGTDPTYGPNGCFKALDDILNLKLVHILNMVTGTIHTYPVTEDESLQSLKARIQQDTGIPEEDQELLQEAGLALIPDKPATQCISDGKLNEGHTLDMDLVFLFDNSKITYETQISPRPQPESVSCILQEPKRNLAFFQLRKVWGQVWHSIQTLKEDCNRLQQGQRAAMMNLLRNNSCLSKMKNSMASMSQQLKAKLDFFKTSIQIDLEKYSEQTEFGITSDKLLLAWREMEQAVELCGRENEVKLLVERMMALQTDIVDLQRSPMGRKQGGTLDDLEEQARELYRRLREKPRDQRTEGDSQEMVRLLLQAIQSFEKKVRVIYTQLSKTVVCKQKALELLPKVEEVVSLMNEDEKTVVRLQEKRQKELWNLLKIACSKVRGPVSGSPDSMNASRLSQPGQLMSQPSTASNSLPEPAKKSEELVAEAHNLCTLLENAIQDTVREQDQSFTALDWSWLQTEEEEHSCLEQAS

[9] = target: T3, Inhibitor of nuclear factor kappa-B kinase subunit beta (Homo sapiens); settings: at 1 µM
[10] = target: T4, Inhibitor of nuclear factor kappa-B kinase subunit epsilon (Homo sapiens) (UniProt Q14164); settings: at 0.1 µM
T4 sequence (whole entry): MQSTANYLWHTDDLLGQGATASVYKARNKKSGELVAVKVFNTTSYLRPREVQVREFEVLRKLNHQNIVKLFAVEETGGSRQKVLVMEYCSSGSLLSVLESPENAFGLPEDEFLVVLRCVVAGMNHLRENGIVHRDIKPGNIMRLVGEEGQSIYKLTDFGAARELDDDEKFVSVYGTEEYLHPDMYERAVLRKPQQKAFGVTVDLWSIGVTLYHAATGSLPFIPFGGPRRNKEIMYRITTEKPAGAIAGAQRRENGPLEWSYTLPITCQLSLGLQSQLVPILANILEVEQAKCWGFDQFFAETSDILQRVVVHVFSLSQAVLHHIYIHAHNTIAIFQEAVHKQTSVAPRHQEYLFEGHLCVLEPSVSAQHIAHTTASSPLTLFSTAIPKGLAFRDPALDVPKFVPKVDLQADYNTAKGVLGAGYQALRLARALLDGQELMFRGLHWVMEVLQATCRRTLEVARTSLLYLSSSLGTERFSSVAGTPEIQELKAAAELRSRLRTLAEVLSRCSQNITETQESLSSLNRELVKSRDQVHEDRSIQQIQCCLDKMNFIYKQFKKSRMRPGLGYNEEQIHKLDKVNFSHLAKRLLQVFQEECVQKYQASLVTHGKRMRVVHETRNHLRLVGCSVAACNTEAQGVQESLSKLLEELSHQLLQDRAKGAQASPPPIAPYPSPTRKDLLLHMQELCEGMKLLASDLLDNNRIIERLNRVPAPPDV

[11] = target: T4, Inhibitor of nuclear factor kappa-B kinase subunit epsilon (Homo sapiens); settings: at 1 µM
[12] = target: T5, Serine/threonine-protein kinase Nek1 (Homo sapiens) (UniProt Q96PY6); settings: at 0.1 µM
T5 sequence (whole entry): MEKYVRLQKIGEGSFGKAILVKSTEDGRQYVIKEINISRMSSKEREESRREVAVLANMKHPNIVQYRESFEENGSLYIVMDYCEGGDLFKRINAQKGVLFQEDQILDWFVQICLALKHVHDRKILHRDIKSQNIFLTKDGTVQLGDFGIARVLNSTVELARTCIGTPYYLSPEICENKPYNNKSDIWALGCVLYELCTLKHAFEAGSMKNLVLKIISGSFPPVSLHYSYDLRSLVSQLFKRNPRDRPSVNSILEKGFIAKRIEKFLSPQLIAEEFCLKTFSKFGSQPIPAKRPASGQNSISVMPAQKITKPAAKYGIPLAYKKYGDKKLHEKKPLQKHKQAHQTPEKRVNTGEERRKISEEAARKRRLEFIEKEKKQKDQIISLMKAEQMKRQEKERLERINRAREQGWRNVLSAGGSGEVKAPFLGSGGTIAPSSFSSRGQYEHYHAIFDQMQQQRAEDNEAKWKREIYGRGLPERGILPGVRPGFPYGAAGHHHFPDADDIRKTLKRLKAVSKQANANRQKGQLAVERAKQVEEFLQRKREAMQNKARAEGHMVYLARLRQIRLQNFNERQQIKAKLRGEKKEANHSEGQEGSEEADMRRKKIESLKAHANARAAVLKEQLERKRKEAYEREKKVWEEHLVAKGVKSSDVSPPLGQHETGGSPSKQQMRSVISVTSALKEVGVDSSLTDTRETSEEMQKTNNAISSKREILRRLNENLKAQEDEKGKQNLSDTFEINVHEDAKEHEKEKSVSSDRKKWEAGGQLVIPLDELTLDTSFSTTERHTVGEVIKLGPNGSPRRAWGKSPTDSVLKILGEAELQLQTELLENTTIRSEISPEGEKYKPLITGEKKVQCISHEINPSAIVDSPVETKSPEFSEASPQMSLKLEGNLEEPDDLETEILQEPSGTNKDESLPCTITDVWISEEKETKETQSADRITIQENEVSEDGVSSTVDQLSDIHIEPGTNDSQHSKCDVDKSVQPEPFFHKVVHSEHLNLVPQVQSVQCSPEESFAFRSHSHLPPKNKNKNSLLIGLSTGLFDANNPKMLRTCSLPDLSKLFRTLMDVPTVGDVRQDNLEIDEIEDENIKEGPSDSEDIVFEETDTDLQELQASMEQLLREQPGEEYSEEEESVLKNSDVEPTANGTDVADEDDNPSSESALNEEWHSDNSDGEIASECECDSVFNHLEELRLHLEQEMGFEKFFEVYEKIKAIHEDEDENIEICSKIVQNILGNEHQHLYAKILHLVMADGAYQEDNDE

[13] = target: T5, Serine/threonine-protein kinase Nek1 (Homo sapiens); settings: at 1 µM
[14] = target: T6, Serine/threonine-protein kinase Nek2 (Homo sapiens) (UniProt P51955); settings: at 0.1 µM
T6 sequence (whole entry): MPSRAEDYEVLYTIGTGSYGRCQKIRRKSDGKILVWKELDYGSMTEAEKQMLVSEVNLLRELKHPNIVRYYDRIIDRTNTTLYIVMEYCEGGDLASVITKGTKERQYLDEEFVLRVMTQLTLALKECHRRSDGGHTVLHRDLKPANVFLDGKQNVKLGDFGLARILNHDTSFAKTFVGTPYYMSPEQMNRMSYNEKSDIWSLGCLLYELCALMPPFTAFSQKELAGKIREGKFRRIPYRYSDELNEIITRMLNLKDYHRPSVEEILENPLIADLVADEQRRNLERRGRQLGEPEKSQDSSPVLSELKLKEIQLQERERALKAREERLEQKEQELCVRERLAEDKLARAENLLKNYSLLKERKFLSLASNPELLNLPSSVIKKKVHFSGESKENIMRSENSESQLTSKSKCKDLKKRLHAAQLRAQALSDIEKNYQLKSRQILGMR

[15] = target: T6, Serine/threonine-protein kinase Nek2 (Homo sapiens); settings: at 1 µM
[16] = target: Serine/threonine-protein kinase Nek6 (Homo sapiens) (UniProt Q9HC98); settings: at 0.1 µM
Chain of Serine/threonine-protein kinase Nek6 (Homo sapiens) (Q9HC98 whole entry): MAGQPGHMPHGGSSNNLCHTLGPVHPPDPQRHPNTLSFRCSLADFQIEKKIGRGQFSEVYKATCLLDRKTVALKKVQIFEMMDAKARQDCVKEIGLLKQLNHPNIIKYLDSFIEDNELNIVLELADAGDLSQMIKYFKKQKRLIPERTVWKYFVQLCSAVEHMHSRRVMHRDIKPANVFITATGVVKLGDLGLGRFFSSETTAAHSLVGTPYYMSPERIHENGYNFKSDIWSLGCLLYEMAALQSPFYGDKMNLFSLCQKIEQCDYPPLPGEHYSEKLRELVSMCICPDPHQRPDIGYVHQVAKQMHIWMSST

[17] = target: Serine/threonine-protein kinase Nek6 (Homo sapiens) (UniProt Q9HC98); settings: at 1 µM
[18] = target: Serine/threonine-protein kinase Nek7 (Homo sapiens) (UniProt Q8TDX7); settings: at 0.1 µM
Chain of Serine/threonine-protein kinase Nek7 (Homo sapiens) (Q8TDX7 whole entry, looked up): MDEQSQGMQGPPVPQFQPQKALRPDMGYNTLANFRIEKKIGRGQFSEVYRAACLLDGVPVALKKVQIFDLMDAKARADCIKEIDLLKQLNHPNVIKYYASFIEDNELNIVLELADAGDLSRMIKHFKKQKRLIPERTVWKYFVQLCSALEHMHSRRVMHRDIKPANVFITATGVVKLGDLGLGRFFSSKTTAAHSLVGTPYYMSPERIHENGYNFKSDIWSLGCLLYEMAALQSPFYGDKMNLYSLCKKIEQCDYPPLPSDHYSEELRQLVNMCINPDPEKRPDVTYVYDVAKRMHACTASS

[19] = target: Serine/threonine-protein kinase Nek7 (Homo sapiens) (UniProt Q8TDX7); settings: at 1 µM
[20] = target: T7, Serine/threonine-protein kinase Nek9 (Homo sapiens) (UniProt Q8TD19); settings: at 0.1 µM;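 also: reported value is the mean percent inhibition of NEK9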
T7 sequence (whole entry): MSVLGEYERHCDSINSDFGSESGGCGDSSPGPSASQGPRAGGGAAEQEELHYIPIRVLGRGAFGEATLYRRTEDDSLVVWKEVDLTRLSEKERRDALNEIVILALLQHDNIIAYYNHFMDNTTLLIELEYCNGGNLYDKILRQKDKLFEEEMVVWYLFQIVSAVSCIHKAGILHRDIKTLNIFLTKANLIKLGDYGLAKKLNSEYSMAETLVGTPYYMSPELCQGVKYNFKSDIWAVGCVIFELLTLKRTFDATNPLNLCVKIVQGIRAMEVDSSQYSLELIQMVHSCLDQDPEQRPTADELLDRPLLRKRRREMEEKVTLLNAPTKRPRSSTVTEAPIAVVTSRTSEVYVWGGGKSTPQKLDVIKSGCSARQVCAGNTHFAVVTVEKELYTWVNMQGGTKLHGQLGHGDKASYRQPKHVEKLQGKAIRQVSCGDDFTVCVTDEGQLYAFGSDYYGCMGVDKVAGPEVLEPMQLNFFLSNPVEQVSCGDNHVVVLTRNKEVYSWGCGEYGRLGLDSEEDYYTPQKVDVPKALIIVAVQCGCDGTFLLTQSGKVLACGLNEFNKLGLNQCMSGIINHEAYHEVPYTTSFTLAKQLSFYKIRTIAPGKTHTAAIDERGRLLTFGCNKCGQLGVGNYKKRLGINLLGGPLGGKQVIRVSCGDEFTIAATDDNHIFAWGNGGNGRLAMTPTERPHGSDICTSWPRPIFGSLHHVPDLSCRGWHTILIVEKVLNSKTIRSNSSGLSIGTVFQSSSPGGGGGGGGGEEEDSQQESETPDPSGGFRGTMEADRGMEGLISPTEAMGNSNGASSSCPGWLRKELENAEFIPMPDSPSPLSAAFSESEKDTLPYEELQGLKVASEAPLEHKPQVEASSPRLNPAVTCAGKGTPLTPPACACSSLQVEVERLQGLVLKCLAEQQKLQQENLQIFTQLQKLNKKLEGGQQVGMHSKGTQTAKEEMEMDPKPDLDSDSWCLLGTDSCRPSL

Chain of Sphingosine kinase 1 (Homo sapiens) (Q9NYA1 whole entry): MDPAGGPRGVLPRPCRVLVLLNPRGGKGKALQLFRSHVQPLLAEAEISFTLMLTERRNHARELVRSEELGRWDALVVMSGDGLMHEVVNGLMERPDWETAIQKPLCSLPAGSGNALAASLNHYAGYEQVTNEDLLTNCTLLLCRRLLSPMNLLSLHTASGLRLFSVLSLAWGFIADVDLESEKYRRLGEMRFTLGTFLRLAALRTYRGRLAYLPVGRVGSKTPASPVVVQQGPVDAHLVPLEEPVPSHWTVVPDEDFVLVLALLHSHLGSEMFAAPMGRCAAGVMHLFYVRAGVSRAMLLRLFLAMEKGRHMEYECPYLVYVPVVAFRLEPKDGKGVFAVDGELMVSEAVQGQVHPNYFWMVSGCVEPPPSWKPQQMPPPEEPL

Q: NC(=O)Cc1ccccc1Oc1nccc(-c2c(-c3ccc(F)cc3)ncn2C2CCNCC2)n1 was tested. Which inhibition [1] did it give?
A: -2.09%

Q: What about the inhibition [2] of the same molecule?
A: 0.16%

Q: And the inhibition [3]?
A: 0.42%

Q: What about the inhibition [4] of the same molecule?
A: 1.72%

Q: And the inhibition [5]?
A: 2.63%

Q: And the inhibition [6]?
A: 8.64%

Q: And the inhibition [7]?
A: 0.14%

Q: And the inhibition [8]?
A: 4.37%

Q: And the inhibition [9]?
A: 3.54%

Q: And the inhibition [10]?
A: 2.28%

Q: And the inhibition [11]?
A: 0.67%

Q: And the inhibition [12]?
A: 1.64%

Q: And the inhibition [13]?
A: 4.11%

Q: And the inhibition [14]?
A: 2.13%

Q: And the inhibition [15]?
A: 4.35%

Q: And the inhibition [16]?
A: 0.28%

Q: And the inhibition [17]?
A: 1.26%

Q: And the inhibition [18]?
A: 3.21%

Q: And the inhibition [19]?
A: 2.73%

Q: What about the inhibition [20] of the same molecule?
A: 10.9%
